L3MBTL1 block: qHTS Assay for the Inhibitors of L3MBTL1 | Lethal(3)malignant brain tumor-like protein 1 (Homo sapiens), Q9Y468 | AlphaScreen L3MBTL1–H3K9me1 peptide binding | Potency, µM (highest dose often 57.1 µM), for inactives: at the top dose activity, negative = inhibition, hits mostly inhibitors | 230,000 compounds, 0.66% hits | AID 485360, 2010; note: % is set by controls: 0 for no effect and ±100 for the full control effect; nearly all actives have a fitted effect of over 60% in size
Target sequence (Q9Y468 whole entry, looked up): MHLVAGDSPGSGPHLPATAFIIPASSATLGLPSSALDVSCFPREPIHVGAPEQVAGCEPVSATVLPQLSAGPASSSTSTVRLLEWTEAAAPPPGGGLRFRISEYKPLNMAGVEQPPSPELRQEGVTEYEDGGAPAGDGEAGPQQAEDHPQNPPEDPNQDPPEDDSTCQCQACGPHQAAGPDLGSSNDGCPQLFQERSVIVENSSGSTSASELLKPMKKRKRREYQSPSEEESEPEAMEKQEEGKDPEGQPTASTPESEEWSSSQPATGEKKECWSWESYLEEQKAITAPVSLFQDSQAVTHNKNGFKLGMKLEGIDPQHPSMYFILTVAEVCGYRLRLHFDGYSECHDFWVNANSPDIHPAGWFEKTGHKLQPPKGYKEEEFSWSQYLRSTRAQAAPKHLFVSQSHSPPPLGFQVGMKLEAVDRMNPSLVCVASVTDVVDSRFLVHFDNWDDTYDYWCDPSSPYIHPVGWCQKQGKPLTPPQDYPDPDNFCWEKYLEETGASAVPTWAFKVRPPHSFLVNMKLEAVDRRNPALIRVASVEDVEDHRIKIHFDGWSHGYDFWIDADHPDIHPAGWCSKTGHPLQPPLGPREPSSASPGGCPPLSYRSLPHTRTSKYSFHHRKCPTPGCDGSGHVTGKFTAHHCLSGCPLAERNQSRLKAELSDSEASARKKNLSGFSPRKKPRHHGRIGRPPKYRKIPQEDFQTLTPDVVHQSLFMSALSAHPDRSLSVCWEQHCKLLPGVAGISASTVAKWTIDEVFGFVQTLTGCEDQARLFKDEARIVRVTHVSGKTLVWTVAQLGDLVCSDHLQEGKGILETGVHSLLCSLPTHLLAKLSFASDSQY
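Displacement of a biotinylated histone H3(1-15) peptide monomethylated at Lys9 (75 nM) from L3MBTL1 (50 nM) was measured by AlphaScreen after a 30 min room-temperature compound incubation; cefsulodin titration served as intraplate control.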
POLI inh: qHTS for Inhibitors of Polymerase Iota; Potency, µM (top dose mostly 115 µM), without a hit: at the top dose activity, negative = inhibition, hits mostly inhibitors; Pol iota fluorescent replication assay, 10 min; 390,000 compounds, 1% hits; AID 588590, 2011; DNA polymerase iota (Homo sapiens), Q9UNA4
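Fluorescent replication assay read twice, at 0 min and 10 min after adding 50 nM (final) substrate. Enzyme (10 nM) and compounds were first incubated 15 min at room temperature; enzyme-free buffer wells were negative controls.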
APE1 inh: qHTS Assay for Inhibitors of the Human Apurinic/apyrimidinic Endonuclease 1 (APE1); DNA repair nuclease/redox regulator APEX1 (Homo sapiens), P27695; recombinant APE1, TAMRA/BHQ-2 abasic DNA cleavage fluorescence; Potency, µM (series often up to 65.8 µM), inactives show top-dose activity change, negative = inhibition, most hits filed as inhibitors; 350,000 compounds, 0.35% hits;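 note: plate controls were vehicle for no effect and reference inhibitor for full effect; nearly all actives have a fitted effect of over 55% in size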
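Kinetic fluorescence read (525 ex/598 em nm, three reads 60 s apart) of AP-site incision; signal = third minus first read. Enzyme 0.75 nM, dual-labelled THF duplex 50 nM, compound preincubation 15 min RT.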
Pol kappa inh: qHTS for Inhibitors of Polymerase Kappa; DNA polymerase kappa (Homo sapiens), Q9UBT6; purified Pol kappa, fluorescent DNA synthesis assay, 10 min; Potency, µM (highest dose often 107 µM), for inactives: at the highest dose activity, negative = inhibition, most hits filed as inhibitors; 400,000 compounds, 0.53% hits; AID 588579, 2011; note: % is set by controls: 0 for no effect and ±100 for the full control effect
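Here, compound and 10 nM enzyme are combined for 15 min at room temperature; adding 50 nM substrate (final) starts DNA synthesis, tracked by fluorescence at 0 and 10 min against buffer-only wells.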
POLH inh: qHTS for Inhibitors of Polymerase Eta | recombinant Pol eta, fluorescent DNA replication assay | Potency, µM (top dose mostly 114 µM), for the others: at the top dose activity change, negative = inhibition, usual class: inhibitors | 390,000 compounds, 1.2% hits | AID 588591, 2011; note: % is set by controls: 0 for no effect and ±100 for the full control effect
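Pol eta (10 nM) was preincubated with compounds for 15 min at room temperature, after which fluorescent replication substrate (50 nM final) was added to start the reaction. Fluorescence was read kinetically at 0 and 10 min.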
POLB inh: qHTS Assay for Inhibitors of DNA Polymerase Beta; P06746; Pol beta primer extension/strand displacement, fluorescence kinetic; Potency, µM (highest dose often 114 µM), for inactives: at the highest dose activity change, negative = inhibition, most hits filed as inhibitors; 340,000 compounds, 1.3% hits; AID 485314, 2010; note: % is set by controls: 0 for no effect and ±100 for the full control effect
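Curves were derived by four-parameter Hill fits of normalized qHTS data. The kinetic fluorescent primer-extension read was taken at 0 and 10 min after 50 nM substrate, following a 15 min room-temperature preincubation of 10 nM enzyme with compounds.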
* marks the source's active call; other numbers are inactive results; u = inconclusive; x = not tested or not shown; [ ] = remark or other dose. Compounds with a hit are over-represented: about 2.5% of the library has one in this group of screens. Calls come from the whole dose curve; as a rule, active = well fitted curve in the direction sought with a large enough effect; inconclusive = small, poorly fitted or top-dose-only effect, or another doubt; inactive = no such curve, though single readings can be large; an effect the other way counts as inactive or inconclusive. Potency is the fitted concentration of half-maximal effect.

SMILES	L3MBTL1 block	POLI inh	APE1 inh	Pol kappa inh	POLH inh	POLB inh
CCC1CCC/C1=N\NC(=O)c1ccccc1C (configuration not stated)	x	117.2%	x	5.2%	-14.0%	x
Cc1nc2oc3c(NCC4CCCO4)ncnc3c2c2c1COC(C)(C)C2 (configuration not stated)	-5.0%	29.9%	2.3%	-2.7%	3.4%	-25.4%
C=CCn1c(SCC(=O)c2ccccc2)nnc1-c1ccc2c(c1)OCO2	x	u	-10.7%	-16.0%	-5.6%	50.1µM*
CC(=O)c1ccc(OC(=O)c2nc(-c3ccccc3)oc2C)cc1	x	u	19.8%	-14.7%	u	50.1µM*
Nc1nc(-c2cc(O)ccc2[N+](=O)[O-])cc(-c2ccccc2)c1[N+](=O)[O-]	-12.5%	u	-1.6%	-4.5%	89.1µM*	-9.2%
Cc1cc(=O)oc2cc(OCC(=O)N3CCN(c4ccc(F)cc4)CC3)ccc12	x	39.8µM*	5.1%	u	-6.9%	19.8%
COc1ccc2nc3sc(C(=O)Nc4cc(Cl)c(OC)cc4OC)cc3cc2c1	x	-5.0%	x	0.0%	u	u
Clc1ccc2c(N/N=C/c3cccc(Br)c3)ccnc2c1	5.6%	-12.1%	-2.2%	-11.4%	2.0%	31.6µM*
CC1(C)Cc2c(c(-c3ccco3)[nH]c(=O)c2C#N)CS1	-15.3%	28.2µM*	-8.7%	-31.8%	u	28.2µM*
CCOC(=O)c1ccccc1NC(=O)CSc1nc2cn(CC)nc2c(=O)n1Cc1ccc(Cl)cc1	x	4.2%	x	-0.6%	-3.0%	6.4%
CCCSc1nnc(NC(=O)CSc2nc3[nH]c(=O)cc(O)c3s2)s1	-18.5%	35.5µM*	-13.1%	-29.2%	56.2µM*	x
CC(=O)c1nnn(-c2nc(N)nc(N(c3ccccc3)c3ccccc3)n2)c1C	1.7%	6.0%	-4.5%	-5.0%	-20.3%	-2.4%
O=C(CCc1ccc(O)cc1)c1c(O)cc(O)cc1O[C@H]1OC(CO)C(O)C(O)C1O (some centres not stated)	x	x	-1.8%	-11.8%[60.1 µM]	x	x
CS(=O)(=O)N1Cc2ccccc2CC1C(=O)OCC(=O)NCCc1ccc(S(N)(=O)=O)cc1 (configuration not stated)	-6.8%	28.9%	23.7%	-2.9%	-15.2%	x
Cc1onc(-c2ccccc2)c1C(=O)NC1C(=O)N2C(C(=O)O)C(C)(C)S[C@@H]12 (some centres not stated)	x	x	-0.8%	-4.4%[60.1 µM]	x	x
Clc1ccccc1Nc1nc2ccccc2o1	4.6%	8.8%	7.5%	-12.6%	-4.9%	x
CN(CC(=O)Nc1cc(Cl)ccc1-n1cncn1)Cc1ccccc1N1CCOCC1	x	x	x	x	-2.4%	x
CCOc1c(O)ccc(/C=C2\SC(=S)NC2=O)c1[N+](=O)[O-]	u	12.6µM*	-3.5%	u	25.1µM*	20µM*
NC(=S)N=Nc1c(O)cc(O)c2[nH]c(=O)ccc12	x	3.16µM*	x	u	1.78µM*	x
COc1cc(NS(=O)(=O)c2ccc(NC(=S)NC(=O)c3sc4ccccc4c3Cl)cc2)ncn1	-4.3%	u	-2.9%	-13.5%	25.1µM*	-22.9%
CC(=O)NC1[C@H]([C@H](O)[C@H](O)CO)OC(C(=O)O)=C[C@H]1N=C(N)N (some centres not stated)	x	x	x	-4.1%[60.1 µM]	x	x
CC1(C(=O)O)CCC(C(=O)NC2CCCCC2)C1(C)C (configuration not stated)	x	28.9%	-0.6%	-8.2%	-6.7%	89.1µM*
Cc1c(C(=O)Nc2nc(-c3ccccn3)cs2)oc2ccccc12	u	u	-17.4%	u	u	x
COc1ccc(C(=O)COC(=O)CCN2C(=O)C3CC=CCC3C2=O)c(OC)c1 (configuration not stated)	-17.1%	39.8µM*	8.7%	-11.7%	u	x
